Assay results as given in PubChem BioAssay AID2283149 (EPA ToxCast).
Inconclusive results are not listed. Calls of active or inactive are those of the source. Rule for the calls: active = hit-call score of the fitted dose curve at least 0.9, where 1 is the maximum; inconclusive = response in the unintended direction; inactive = score below 0.9.

The compounds below were run against human Casein Kinase 1-alpha (CK1a), CSNK1A1 (gene 1452) (UniProt P48729) (assay: NVS_ENZ_hCK1a: NovaScreen (NVS) Enzymatic Assay for human Casein Kinase 1-alpha (CK1a)).
human Casein Kinase 1-alpha (CK1a), CSNK1A1 (gene 1452), sequence (P48729 whole entry, looked up): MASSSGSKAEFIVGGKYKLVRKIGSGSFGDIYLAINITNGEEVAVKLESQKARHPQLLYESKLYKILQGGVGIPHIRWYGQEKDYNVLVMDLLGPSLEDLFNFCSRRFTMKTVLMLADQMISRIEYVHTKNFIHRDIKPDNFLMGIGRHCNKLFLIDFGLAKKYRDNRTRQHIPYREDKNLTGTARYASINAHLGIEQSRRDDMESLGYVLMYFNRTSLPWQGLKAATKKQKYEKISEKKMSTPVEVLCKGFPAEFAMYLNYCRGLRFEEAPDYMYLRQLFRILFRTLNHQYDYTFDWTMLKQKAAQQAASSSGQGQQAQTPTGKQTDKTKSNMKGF
Description: NVS_ENZ_hCK1a is a biochemical, single-readout assay that uses extracted gene-proteins in a cell-free assay. Measurements were taken 1 hour after chemical dosing in a 384-well plate.NVS_ENZ_hCK1a is one of one assay component(s) measured or calculated from the NVS_ENZ_hCK1a assay. It is designed to make measurements of enzyme activity, a form of enzyme reporter, as detected with fluorescence intensity signals by Fluorescence and electrophoretic mobility shift technology.Data from the assay component NVS_ENZ_hCK1a was analyzed into 1 assay endpoint. This assay endpoint, NVS_ENZ_hCK1a, was analyzed in the positive analysis fitting direction relative to DMSO as the negative control and baseline of activity. Using a type of enzyme reporter, loss-of-signal activity can be used to understand changes in the enzymatic activity as they relate to the gene CSNK1A1. Furthermore, this assay endpoint can be referred to as a primary readout, because this assay has produced multiple assay endpoints where this one serves a enzymatic activity function. To generalize the intended target to other relatable targets, this assay endpoint is annotated to the kinase intended target family, where the subfamily is serine/threonine kinase.
Binding assays used specific radioligands (tritiated, iodinated) with non-radioactive competitive displacement ligands in agonist or antagonist protocols (as indicated) and various reference compounds and inhibitors to titrate specific binding to receptors and transporters. Most enzyme assays (CYPs, kinases, phosphatases, proteases, HDACs) used recombinant protein and specific substrates (fluorescence mostly, some colorimetric and radioactive) and inhibitors, followed by a biochemical separation of substrate and product. All assays for the biochemical HTS were initially run in duplicate at a single concentration (10 uM for CYP450 assays and 25 uM for all others). Assay-chemical combinations meeting a pre-defined threshold (e.g., 30% inhibition and other criteria defined below) were then run in singleton concentration-response format with maximum concentration of 20 uM for CYPs and 50 uM for all others. Each assay was run with positive and negative controls, and concurrent controls on every plate. The follow-up (secondary) screen tested active chemical-pairs in concentration series, as well as a few additional assays not tested in the primary screen, some selected negative inactives, and several cases re-run in the concentration series for confirmatory purposes.
For `CN(C)[C@@H]1C(=O)C(C(N)=O)=C(O)[C@@]2(O)C(=O)C3=C(O)c4c(O)cccc4[C@@](C)(O)[C@H]3[C@H](O)[C@@H]12`, the AC50 was 36.4 µM (active).
In the case of `O=C(Nc1ccc([N+](=O)[O-])cc1Cl)c1cc(Cl)ccc1O`, the outcome is reported as “inactive”.
`Nc1nc(N)nc(NC2CC2)n1` was tested, and the outcome was “inactive”.
`O=S(=O)(O)C(F)(F)C(F)(F)C(F)(F)C(F)(F)C(F)(F)C(F)(F)C(F)(F)C(F)(F)F` was tested, and the AC50 was 21.1 µM (active).
In the case of `S=C(S)NCCNC(=S)S.[Mn+2].[S-]C([S-])=NCCN=C([S-])[S-].[Zn+2]`, the AC50 is reported as 9.19 µM (active).
With `S=C([S-])NCCNC(=S)[S-].[Mn+2]` the AC50 was 19.4 µM (active).
In the case of `N#CSCSC#N`, the outcome is reported as “inactive”.
In the case of `CO/C=C(/C(=O)OC)c1ccccc1Oc1cc(Oc2ccccc2C#N)ncn1`, the outcome is reported as “inactive”.
In the case of `O=C(O)C1(C(=O)Nc2ccc(Cl)cc2Cl)CC1`, the AC50 is reported as 8.67 µM (active).
